Test [1] can be described thus: S16 Schwann cell PMP22 intronic element firefly luciferase assay (AID 624032). Further: nearly all actives have a fitted effect of over 30% in size. Further: potency means the concentration at half of the fitted maximal effect. In a few lines: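 Rat S16 Schwann cells stably carrying a PMP22 intronic element-driven Fluc reporter were seeded overnight, then exposed to compounds for 24 h at 37 °C. Luminescence was normalized to PTC124 (positive control) and DMSO (0% activity).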
The nature of test [2]: S16 Schwann cell PMP22 intronic element beta-lactamase assay (AID 624044; calls by dose curve; further: nearly all actives have a fitted effect of over 15% in size). In a few lines: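 Beta-lactamase reporter under a PMP22 intronic regulatory element in stable S16 rat Schwann cells; 24 h compound exposure. 460 nm blue signal normalized between DMSO (0%) and potassium clavulanate, with 535 nm FRET tracking viability; curves classed by r2 and response.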
The subject of a further test is 3D7. The test is described as follows: qHTS profiling for inhibitors of Plasmodium falciparum proliferation (AID 504749). Further: nearly all actives have a fitted effect of over 60% in size. Further: potency means the concentration at half of the fitted maximal effect. The note with it: P. falciparum in erythrocytes, SYBR Green DNA, 72 h; series mostly up to 12.8 µM. Summed up: (§1)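 Fluorescence of SYBR Green-bound parasite DNA, read at 485/535 nm, served as the growth measure. Infected erythrocytes were cultured with compound 72 h; artemisinin (0.29 uM) and DMSO wells defined the normalization range.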
Background: In qHTS, concentration-response curves come from the screen itself.

A further test deals with 7G8. The description is as above. The conditions noted are these: P. falciparum in erythrocytes, SYBR Green DNA, 72 h; series mostly up to 12.8 µM. In a few lines:
as §1

In the next test the test system is ATS95. The description is as above. The conditions noted are these: P. falciparum in erythrocytes, SYBR Green DNA, 72 h; series mostly up to 12.8 µM. In a few lines: as §1
The next test concerns CP192. The test is described as above. The note with it: P. falciparum in erythrocytes, SYBR Green DNA, 72 h; series mostly up to 28.7 µM. In a few lines:
as §1

The next test has as its system CP194. The test is described as above. The conditions noted are these: P. falciparum in erythrocytes, SYBR Green DNA, 72 h; series mostly up to 12.8 µM. Summed up: as §1
In a further test the test system is CP203. The test is described as above. The note with it: P. falciparum in erythrocytes, SYBR Green DNA, 72 h; series mostly up to 12.8 µM. Summed up: as §1
The next test deals with CP215. Described as above. The conditions noted are these: P. falciparum in erythrocytes, SYBR Green DNA, 72 h; series mostly up to 28.7 µM. Summed up: as §1
For a further test, the system named is CP260. Described as above. The note with it: P. falciparum in erythrocytes, SYBR Green DNA, 72 h; series mostly up to 12.8 µM. Summed up: as §1
The test system of a further test is CP266. Described as above. The conditions noted are these: P. falciparum in erythrocytes, SYBR Green DNA, 72 h; series mostly up to 28.7 µM. Summed up:
as §1

The test system of the next test is CP268. Described as above. The note with it: P. falciparum in erythrocytes, SYBR Green DNA, 72 h; series mostly up to 12.8 µM. In a few lines: as §1
In another test the test system is CP297. The description is as above. The conditions noted are these: P. falciparum in erythrocytes, SYBR Green DNA, 72 h; series mostly up to 12.8 µM. Summed up:
as §1

The subject of another test is DIV14. Described as above. The conditions noted are these: P. falciparum in erythrocytes, SYBR Green DNA, 72 h; series mostly up to 12.8 µM. In a few lines: as §1
The test system of the next test is DIV17. Described as above. The conditions noted are these: P. falciparum in erythrocytes, SYBR Green DNA, 72 h; series mostly up to 12.8 µM. In a few lines:
as §1

In a further test the test system is GB4. The test is described as above. The conditions noted are these: P. falciparum in erythrocytes, SYBR Green DNA, 72 h; series mostly up to 12.8 µM. In a few lines:
as §1

Another test relates to ICS. Described as above. The conditions noted are these: P. falciparum in erythrocytes, SYBR Green DNA, 72 h; series mostly up to 12.8 µM. Summed up:
as §1

The subject of the next test is PAD. The description is as above. The note with it: P. falciparum in erythrocytes, SYBR Green DNA, 72 h; series mostly up to 12.8 µM. Summed up:
as §1

Another test has as its system TAB109. The description is as above. The conditions noted are these: P. falciparum in erythrocytes, SYBR Green DNA, 72 h; series mostly up to 12.8 µM. In a few lines:
as §1

In the next test the test system is W2. The test is described as above. The conditions noted are these: P. falciparum in erythrocytes, SYBR Green DNA, 72 h; series mostly up to 12.8 µM. In a few lines: as §1

Records with an inconclusive call do not appear. The source made the active and inactive calls. Unless noted, the call rests on the fitted dose curve; in most records, active means well fitted curve in the direction sought with a large enough effect; inconclusive means small, poorly fitted or top-dose-only effect, or another doubt; inactive means no such curve, though single readings can be large; an effect the other way counts as inactive or inconclusive.

`CO/N=C(\C(=O)N[C@@H]1C(=O)N2C(C(=O)O)=C(COC(C)=O)CS[C@@H]12)c1csc(N)n1`: the Potency entry (in test [1]; in the test on 3D7; in the test on 7G8; in the test with ATS95; in the test with CP192; in the test on CP194) was “inactive” in each case. Further, the Potency entry with CP203, in the test on CP215, in the test on CP260, in the test on CP266, in the test with CP268 and in the test on CP297 was “inactive” in each case. Further, the Potency entry in the test on DIV14, in the test with DIV17, in the test on GB4, in the test on ICS, with PAD and in the test with TAB109 was “inactive” in each case. In addition, the Potency result with W2 was “inactive”. Moreover, in test [2], the call was inactive.
Consider `CC[C@@]12CCCN3CCc4c(n(c5ccccc45)C(=O)C1)[C@H]32`, for which the Potency entry (in [1]; in the test with 3D7; with ATS95; in the test on CP192; in the test on CP194; in the test on CP203) was “inactive” throughout. Also, the Potency result in the test with CP215, in the test with CP260, with CP266, in the test with GB4, with PAD and in the test on TAB109 was “inactive” throughout.
Regarding `CO[C@]1(NC(=O)CSCC#N)C(=O)N2C(C(=O)O)=C(CSc3nnnn3C)CS[C@H]21`, the Potency result (in test [1]; in the test with 3D7; in the test with 7G8; in the test with ATS95; in the test on CP192; with CP194) was “inactive” throughout. Further, the Potency entry in the test with CP203, with CP215, in the test on CP260, in the test with CP268, in the test on DIV14 and with DIV17 was “inactive” in each case. For the same compound, the Potency result in the test with GB4, in the test on ICS, with PAD, in the test on TAB109 and in the test with W2 was “inactive” each time.
On to `C[C@@H]1COc2c(N3CCN(C)CC3)c(F)cc3c(=O)c(C(=O)O)cn1c23`, for which the Potency entry (in test [1]; in the test on 3D7; in the test with 7G8; in the test on ATS95; with CP192; with CP194) was “inactive” throughout. Besides, the Potency result in the test with CP203, in the test with CP215, in the test with CP266, in the test on CP268, in the test with CP297 and with DIV14 was “inactive” throughout. Further, the Potency entry with DIV17, in the test with GB4, in the test with ICS, in the test on PAD and in the test with TAB109 was “inactive” each time.
With `C[C@@H](CCc1ccccc1)NC[C@H](O)c1ccc(O)c(C(N)=O)c1`, the Potency result (in test [1]; in the test on ATS95; in the test with CP192; with CP194; in the test on CP203; in the test with CP215) was “inactive” in each case. The Potency result with CP260, in the test with CP266, in the test on CP268, in the test with CP297 and with TAB109 was “inactive” each time. Also, the call in [2] was inactive. Besides, in the test with 7G8, the Potency was 11.2 µM (active).
Turning to `CCCN[C@@H](C)C(=O)Nc1ccccc1C`, the Potency result (in test [1]; in the test on 3D7; with 7G8; in the test with ATS95; in the test on CP192; in the test with CP194) was “inactive” each time. In addition, the Potency entry in the test on CP203, in the test with CP215, in the test on CP260, with CP268, with CP297 and with DIV14 was “inactive” throughout. In addition, the Potency result with DIV17, in the test on GB4, in the test on ICS, in the test on PAD, in the test on TAB109 and in the test with W2 was “inactive” throughout. Besides, the compound was called inactive in [2].
For `C[C@@H]1c2cccc(O)c2C(O)=C2C(=O)[C@@]3(O)C(O)=C(C(N)=O)C(=O)[C@@H](N(C)C)[C@@H]3[C@@H](O)[C@@H]21`, the Potency entry (in test [1]; in the test with CP192; in the test with CP215) was “inactive” in each case. In addition, the result in [2] was inactive. The Potency was 3.98 µM (active) in the test on 7G8, 3.55 µM (active) in the test on ICS and 4.26 µM (active) in the test with W2.
For the compound `C[C@H](NCCc1ccc(O)cc1)[C@@H](O)c1ccc(O)cc1`, in test [2], the outcome was inactive. Further, the Potency entry with 3D7, with 7G8, with ATS95, in the test with CP192, with CP194 and in the test on CP203 was “inactive” each time. The Potency result in the test on CP215, in the test with CP266, in the test with CP268, in the test with CP297, in the test on DIV14 and in the test on DIV17 was “inactive” in each case. The Potency result in the test on GB4, with ICS, in the test with PAD, with TAB109 and with W2 was “inactive” throughout.
Take `O=C(c1ccccc1)c1ccc2n1CC[C@H]2C(=O)O`: the Potency result (in test [1]; with 3D7; in the test on 7G8; with ATS95; in the test on CP192; with CP194) was “inactive” in each case. The Potency entry with CP203, with CP215, with CP260, with CP268, in the test on DIV14 and in the test on DIV17 was “inactive” throughout. In addition, the Potency entry in the test with GB4, in the test with ICS, in the test with PAD, in the test on TAB109 and with W2 was “inactive” throughout. For the same compound, the compound was classed as inactive in [2].
Regarding `CN(C)[C@@H]1C(=O)C(C(N)=O)=C(O)[C@]2(O)C(=O)C3=C(O)c4c(O)ccc(Cl)c4[C@H](O)[C@H]3C[C@@H]12`, the Potency result (in [1]; in the test on CP192; in the test on CP194; in the test on CP203; in the test with CP215; in the test with CP266) was “inactive” each time. Moreover, the Potency result in the test on CP268, in the test with CP297, in the test on DIV14 and in the test on DIV17 was “inactive” throughout. Further, the compound was classed as inactive in [2]. For the same compound, the Potency is 3.98 µM (active) with ICS and 5.36 µM (active) in the test on W2.
With `O=C(C1CCCCC1)N1CC(=O)N2CCc3ccccc3[C@@H]2C1`, in test [1], the Potency was 36.1 µM (active). Besides, in [2], the call was inactive.
On to `CCn1cc(C(=O)O)c(=O)c2cc(F)c(N3CCN[C@@H](C)C3)c(F)c21`, for which the Potency entry (in test [1]; with 3D7; in the test on 7G8; in the test with ATS95; in the test with CP192; in the test on CP194) was “inactive” throughout. In addition, the Potency entry in the test on CP203, in the test on CP215, with CP260, in the test on CP266, in the test on CP297 and in the test on DIV14 was “inactive” in each case. Further, the Potency entry in the test with DIV17, with GB4, in the test on ICS, with PAD and in the test with W2 was “inactive” each time. Moreover, the compound was classed as inactive in [2].
As for `NC(=O)c1cc[n+](CC2=C(C(=O)O)N3C(=O)[C@@H](NC(=O)[C@H](c4ccccc4)S(=O)(=O)[O-])[C@@H]3SC2)cc1`, the Potency result in test [1] is “inactive”. In test [2], the compound was classed as inactive. Besides, the Potency in the test on 3D7 was 1.12 µM (active); in the test on 7G8 it was 0.178 µM (active); with ATS95, 3.55 µM (active); in the test on CP260, 1.41 µM (active); in the test with CP268, 4.05 µM (active); in the test with CP297, 6.42 µM (active). Further, the Potency with DIV14 is 0.721 µM (active); in the test on DIV17, 0.572 µM (active); in the test with GB4 it was 0.907 µM (active); in the test with ICS it was 0.355 µM (active); in the test with PAD, 1.41 µM (active); in the test on TAB109 it was 1.41 µM (active). In the test with W2, the Potency was 0.51 µM (active).
As for `CC(C)NC[C@H](O)c1cc(O)cc(O)c1`, the Potency entry in the test with 3D7, in the test on 7G8, with ATS95, with CP192, in the test on CP194 and in the test with CP203 was “inactive” throughout. Besides, the Potency result with CP215, in the test with CP266, in the test on CP268, in the test on CP297, in the test on DIV14 and in the test with DIV17 was “inactive” throughout. Moreover, the Potency entry in the test on GB4, in the test with ICS, in the test with PAD, in the test on TAB109 and in the test with W2 was “inactive” throughout.

For the origin of these results see PubChem BioAssay (NCATS).
